# Test results from paper PMC7883291.
# What was measured:
# Assay in all cases: cross-link between two proteins; cross-linking mass spectrometry
# [1] = target: Cytochrome b-c1 complex subunit 2, mitochondrial (UniProt P23004)
# [2] = target: NADH dehydrogenase [ubiquinone] 1 alpha subcomplex subunit 1 (UniProt Q02377)
# [3] = target: NADH dehydrogenase [ubiquinone] 1 alpha subcomplex subunit 13 (UniProt Q95KV7)
# [4] = target: NADH dehydrogenase [ubiquinone] 1 alpha subcomplex subunit 7 (UniProt Q05752)
# Chain of NADH dehydrogenase [ubiquinone] 1 alpha subcomplex subunit 7 (Q05752 whole entry, one chain of several): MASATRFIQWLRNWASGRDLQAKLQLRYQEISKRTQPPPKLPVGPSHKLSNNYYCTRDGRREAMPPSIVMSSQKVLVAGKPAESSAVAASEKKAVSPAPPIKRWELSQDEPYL
# [5] = target: NADH dehydrogenase [ubiquinone] 1 beta subcomplex subunit 11, mitochondrial (UniProt Q8HXG5)
# Chain of NADH dehydrogenase [ubiquinone] 1 beta subcomplex subunit 11, mitochondrial (Q8HXG5 whole entry, one chain of several): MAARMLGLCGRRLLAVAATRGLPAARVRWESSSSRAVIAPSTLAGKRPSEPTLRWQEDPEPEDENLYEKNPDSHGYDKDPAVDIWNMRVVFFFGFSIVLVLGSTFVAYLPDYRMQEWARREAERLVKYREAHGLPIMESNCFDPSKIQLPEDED
# [6] = target: NADH dehydrogenase [ubiquinone] 1 beta subcomplex subunit 4 (UniProt P48305)
# Chain of NADH dehydrogenase [ubiquinone] 1 beta subcomplex subunit 4 (P48305 whole entry, one chain of several): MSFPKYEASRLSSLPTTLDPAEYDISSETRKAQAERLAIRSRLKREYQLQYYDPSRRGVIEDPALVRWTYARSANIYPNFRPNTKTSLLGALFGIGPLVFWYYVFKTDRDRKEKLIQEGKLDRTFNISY
# [7] = target: NADH dehydrogenase [ubiquinone] iron-sulfur protein 4, mitochondrial (UniProt Q02375)
# Chain of NADH dehydrogenase [ubiquinone] iron-sulfur protein 4, mitochondrial (Q02375 whole entry): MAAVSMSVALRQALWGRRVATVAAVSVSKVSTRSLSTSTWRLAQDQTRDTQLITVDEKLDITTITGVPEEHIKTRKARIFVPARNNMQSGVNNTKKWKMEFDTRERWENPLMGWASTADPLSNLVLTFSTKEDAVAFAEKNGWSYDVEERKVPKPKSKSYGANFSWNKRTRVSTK
# Chain of Cytochrome b-c1 complex subunit 2, mitochondrial (P23004 whole entry, one chain of several): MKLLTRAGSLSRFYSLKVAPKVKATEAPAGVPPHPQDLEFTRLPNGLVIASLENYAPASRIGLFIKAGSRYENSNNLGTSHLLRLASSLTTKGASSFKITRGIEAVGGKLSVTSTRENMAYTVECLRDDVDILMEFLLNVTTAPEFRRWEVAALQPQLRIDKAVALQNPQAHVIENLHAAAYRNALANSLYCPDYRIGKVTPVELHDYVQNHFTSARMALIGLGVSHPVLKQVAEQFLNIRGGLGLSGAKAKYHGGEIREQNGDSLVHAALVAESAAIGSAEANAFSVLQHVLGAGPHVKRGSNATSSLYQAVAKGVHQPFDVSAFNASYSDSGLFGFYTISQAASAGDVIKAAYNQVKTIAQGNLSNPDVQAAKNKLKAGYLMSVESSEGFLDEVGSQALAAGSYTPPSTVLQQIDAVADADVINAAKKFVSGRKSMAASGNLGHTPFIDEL
# Chain of NADH dehydrogenase [ubiquinone] 1 alpha subcomplex subunit 13 (Q95KV7 whole entry, one chain of several): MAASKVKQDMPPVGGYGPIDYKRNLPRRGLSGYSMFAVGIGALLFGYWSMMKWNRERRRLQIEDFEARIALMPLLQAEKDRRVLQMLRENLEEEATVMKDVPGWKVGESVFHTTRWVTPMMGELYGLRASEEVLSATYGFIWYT
# Chain of NADH dehydrogenase [ubiquinone] 1 alpha subcomplex subunit 1 (Q02377 whole entry, one chain of several): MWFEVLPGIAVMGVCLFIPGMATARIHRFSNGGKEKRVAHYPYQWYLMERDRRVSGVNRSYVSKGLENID
# Chain of NADH dehydrogenase [ubiquinone] 1 alpha subcomplex subunit 6, Q02366 (Q02366 whole entry, one chain of several): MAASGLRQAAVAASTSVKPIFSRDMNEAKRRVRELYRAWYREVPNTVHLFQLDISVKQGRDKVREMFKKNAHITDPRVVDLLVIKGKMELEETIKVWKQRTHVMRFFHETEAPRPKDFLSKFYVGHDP
substance,measurement,setting,value
"Cytochrome c1, heme protein, mitochondrial, P00125",listed as a hit,[1],yes
"Cytochrome b-c1 complex subunit 7, P00129",listed as a hit,[1],yes
"NADH dehydrogenase [ubiquinone] 1 alpha subcomplex subunit 8, P42029",listed as a hit,[2],yes
"NADH dehydrogenase [ubiquinone] iron-sulfur protein 5, Q02379",listed as a hit,[3],yes
"NADH dehydrogenase [ubiquinone] 1 alpha subcomplex subunit 5, P23935",listed as a hit,[4],yes
"NADH dehydrogenase [ubiquinone] 1 beta subcomplex subunit 8, mitochondrial, Q02372",listed as a hit,[5],yes
"NADH dehydrogenase [ubiquinone] 1 beta subcomplex subunit 9, Q02369",listed as a hit,[5],yes
"Cytochrome b-c1 complex subunit 1, mitochondrial, P31800",listed as a hit,[6],yes
"NADH dehydrogenase [ubiquinone] 1 alpha subcomplex subunit 6, Q02366",listed as a hit,[7],yes
"NADH dehydrogenase [ubiquinone] iron-sulfur protein 3, mitochondrial, P23709",listed as a hit,[7],yes
